Screens from PubChem.
FBPA Giardia inh = qHTS Assay for Inhibitors of Fructose-1,6-bisphosphate Aldolase from Giardia Lamblia. 290,000 compounds, 0.71% hits. A8B2U2. purified Giardia FBPA. Potency, µM (top dose mostly 59.6 µM), hits mostly inhibitors; note: nearly all actives have a fitted effect of over 55% in size
Target sequence (A8B2U2 whole entry, looked up): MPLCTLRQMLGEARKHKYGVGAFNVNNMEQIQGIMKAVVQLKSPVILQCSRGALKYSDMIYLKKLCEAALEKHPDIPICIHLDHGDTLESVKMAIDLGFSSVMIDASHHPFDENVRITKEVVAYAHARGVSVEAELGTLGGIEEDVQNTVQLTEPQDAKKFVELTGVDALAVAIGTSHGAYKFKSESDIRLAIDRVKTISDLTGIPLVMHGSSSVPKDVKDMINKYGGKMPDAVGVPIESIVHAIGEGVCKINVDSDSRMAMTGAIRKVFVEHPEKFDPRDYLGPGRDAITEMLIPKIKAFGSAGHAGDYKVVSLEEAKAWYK
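40 nM FBPA preincubated 10 min at RT with compound (up to 57.5 uM final), then substrate plus GAPDH/TPI/NAD/arsenate coupling and diaphorase/resazurin added. Fluorescence read after 20 min at RT, 525/598 nm.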
Cruzain noTriton = qHTS Assay for Promiscuous and Specific Inhibitors of Cruzain (without detergent). Cruzipain (Trypanosoma cruzi), P25779. purified cruzain, Z-FR-AMC fluorescence, no detergent. Potency, µM, hits mostly inhibitors. 200,000 compounds, 2.3% hits. AID 1476, 2009; note: nearly all actives have a fitted effect of over 40% in size
Target sequence (P25779 123-467 limits assumed): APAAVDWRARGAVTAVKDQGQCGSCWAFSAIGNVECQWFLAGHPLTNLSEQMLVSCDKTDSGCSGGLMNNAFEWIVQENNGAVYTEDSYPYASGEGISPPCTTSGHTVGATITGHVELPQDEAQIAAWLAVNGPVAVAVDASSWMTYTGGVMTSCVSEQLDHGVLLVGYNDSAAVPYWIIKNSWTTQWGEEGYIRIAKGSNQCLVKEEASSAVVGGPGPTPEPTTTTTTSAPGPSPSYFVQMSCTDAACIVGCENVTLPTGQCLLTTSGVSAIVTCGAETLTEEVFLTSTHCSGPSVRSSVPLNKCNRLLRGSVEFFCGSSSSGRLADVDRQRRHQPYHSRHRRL
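Purified cruzain at 1.5 nM, pre-incubated 15 min with compound at room temperature in 100 mM sodium acetate pH 5.5, 5 mM DTT, 0.00005% Triton X-100. Reaction started with 2 uM Z-FR-AMC; AMC fluorescence increase over 60 s gives rate.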
Cruzain Triton = qHTS Assay for Promiscuous and Specific Inhibitors of Cruzain (with detergent); purified cruzain, Z-FR-AMC fluorescence, 0.01% Triton; 200,000 compounds, 0.43% hits; Cruzipain (Trypanosoma cruzi), P25779; Potency, µM, actives largely listed as inhibitors; note: nearly all actives have a fitted effect of over 40% in size
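In this qHTS format, compounds are incubated with 1.5 nM cruzain for 15 min at room temperature before 2 uM Z-FR-AMC is added. Release of AMC is followed at 360/450 nm, and progress is taken as the 60 s fluorescence difference.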
Each line names hits and unclear results; the compound was inactive in the other large screens. Shown is part of a subset that was picked to be rich in hits. Calls come from the whole dose curve; as a rule, active = well fitted curve in the direction sought with a large enough effect; inconclusive = small, poorly fitted or top-dose-only effect, or another doubt; inactive = no such curve, though single readings can be large; an effect the other way counts as inactive or inconclusive.

N#Cc1ccc(-c2cccnc2)nc1SCC(=O)c1ccccc1	none (no result: Cruzain noTriton, Cruzain Triton)
N#Cc1cc2c(=O)n3ccccc3nc2n(CCCN2CCOCC2)c1=O	Cruzain noTriton inconclusive, Cruzain Triton 28µM
Cc1ccc(Cn2c(=N)c(C(=O)NCC3CCCO3)cc3c(=O)n4cccc(C)c4nc32)cc1 (stereo not given)	none (no result: Cruzain noTriton, Cruzain Triton)
O=C1/C(=C/c2ccccc2)Nc2ccccc21	none
CCOc1cccc(C(=O)c2ccc(O)c(O)c2O)c1	FBPA Giardia inh 20µM
C[C@H](NC(c1cccc2nc(O)c(O)nc12)P(=O)(O)O)c1ccc(Br)cc1 (stereo not given in full)	none (no result: Cruzain noTriton, Cruzain Triton)
COc1ccccc1NC(=O)c1sc(NC(=O)c2ccco2)c(C#N)c1C	none
Nc1c(C(=O)Nc2nc3ccccc3s2)sc2nc(-c3cccs3)ccc12	Cruzain noTriton 7.9µM
Cc1ccnc(SCC(=O)Nc2oc(-c3ccccc3)c(-c3ccccc3)c2C#N)n1	Cruzain noTriton inconclusive
N#CC1(O)CCCCC1	none (no result: FBPA Giardia inh)
COc1cc(/C=c2\sc3n(c2=O)C(c2ccccc2)C(c2ccccc2)=NN=3)ccc1O (stereo not given)	Cruzain noTriton 15.8µM
COc1cc(C(=O)O/N=C(\N)c2ccccn2)cc(OC)c1OC	none (no result: Cruzain noTriton, Cruzain Triton)
COc1ccc2cc(C(=O)NCc3ccc4c(c3)CCN4C(=O)c3ccccc3)[nH]c2c1	Cruzain noTriton inconclusive (no result: FBPA Giardia inh)
CCN(CC)c1ccc(NC(=O)/C=C/c2cc(Br)ccc2OC)cc1	Cruzain noTriton 25µM
CC(C)CCNC(=O)NC(=O)COC(=O)CNC(=O)C1CCCCC1	none (no result: Cruzain noTriton, Cruzain Triton)
O=C(CCC(=O)OCC(=O)c1ccc([N+](=O)[O-])cc1)NC1CCCCC1	none
CCn1c(SCC(=O)Nc2oc(-c3ccccc3)c(-c3ccccc3)c2C#N)nnc1-c1cc(OC)cc(OC)c1	Cruzain noTriton 7.9µM
COc1cc(OC)cc(C(=O)Nc2ccc3oc(-c4cccc5c(Br)cccc45)nc3c2)c1	none (no result: FBPA Giardia inh)
COc1ccccc1C1=Nn2c(nnc2-c2ccccc2O)SC1	none (no result: Cruzain noTriton, Cruzain Triton)
Cc1ccc2nc(-c3ccc(NC(=O)CCN4C(=O)c5ccccc5C4=O)cc3)sc2c1	Cruzain noTriton inconclusive
O=c1[nH]c(CN2CCc3ccccc32)nc2scc(-c3cccs3)c12	Cruzain noTriton 10µM
CC(=O)c1cccc(NC(=S)NC(=O)c2cccc(Cl)c2)c1	FBPA Giardia inh inconclusive
CCc1ccc(NC(=O)c2cc(-c3ccc(OC)cc3)on2)cc1	Cruzain noTriton 13µM
O=C(O)C1(C(=O)O)CCN(S(=O)(=O)c2ccccc2)CC1	none (no result: FBPA Giardia inh)
Cc1cc(C)n(-c2ccc(C(=O)OCn3nnc4ccccc4c3=O)cc2)n1	none
Cc1ccc(C(=O)CNc2cccc(Cl)c2)cc1	none
CC#CCN1c2ccccc2[C@]23C[C@@H](C(=O)OC)N(S(=O)(=O)c4ccc([N+](=O)[O-])cc4)C2=NC(C(=O)OC)=C(C(=O)OC)[C@H]13	none (no result: Cruzain noTriton, Cruzain Triton)
Cc1nnsc1C(=O)Oc1ccccc1Cl	none (no result: FBPA Giardia inh)
CCOC(=O)c1ccc(N2C(=O)c3n[nH]c(-c4cccs4)c3C2c2ccc(CC)cc2)cc1 (stereo not given)	Cruzain noTriton 5.01µM (no result: FBPA Giardia inh)
Cc1ccc(CNc2nc(N)c([N+](=O)[O-])c(Nc3ccc(F)cc3)n2)cc1	Cruzain noTriton 15.8µM (no result: FBPA Giardia inh)
CC[C@@H](Nc1ncnc2nc[nH]c12)C(=O)O	none (no result: FBPA Giardia inh)
Cc1ccc(Nc2nc(C)c3c(n2)CC(C)CC3=O)c(C)c1 (stereo not given)	none (no result: Cruzain noTriton, Cruzain Triton)
COC(=O)[C@@H]1[C@@H](O)[C@]2(O)c3ccccc3O[C@]2(c2ccccc2)[C@H]1c1ccccc1	none (no result: Cruzain noTriton, Cruzain Triton)
CCCn1c(=N)c(C(=O)NCC2CCCO2)cc2c(=O)n3cccc(C)c3nc21 (stereo not given)	Cruzain noTriton inconclusive, Cruzain Triton 32µM
N#Cc1ccc(-c2ccc(Cl)cc2)nc1SCC(=O)c1cccc(Cl)c1	Cruzain noTriton 10µM
COc1ccc(-n2c(C)cc(/C=C3\SC(=S)N(Cc4ccco4)C3=O)c2C)cc1	Cruzain noTriton 7.94µM
C[C@H](NCCN(C)C)[C@@H]1CCC2C3CCc4cc(O)ccc4[C@H]3CCC21C (stereo not given in full)	none (no result: FBPA Giardia inh)
COc1cc2oc(-c3ccc(O)cc3)cc(=O)c2c(OC)c1O	none (no result: Cruzain noTriton, Cruzain Triton)
CCN1CCN(Cc2c(O)ccc3oc(C)c(C(=O)Nc4ccc(OC)cc4)c23)CC1	none (no result: FBPA Giardia inh)
Cc1ccsc1/C=N/NC(=S)NCc1ccccc1	none (no result: Cruzain noTriton, Cruzain Triton)
CCCc1ccc(-c2cc(C(=O)Nc3ccc([N+](=O)[O-])cn3)c3ccccc3n2)cc1	Cruzain noTriton 25µM
C/C(CC(=O)Nc1ccc(Cl)cc1C(F)(F)F)=N\NC(=O)c1cccs1	none (no result: Cruzain noTriton, Cruzain Triton)
COc1ccc(COc2cc(-c3cccc(OC)c3)nc3ccc(NC(=O)c4ccccc4)cc23)cc1	Cruzain noTriton 7.9µM
Cc1nn(-c2ccccc2)c2sc(C(=O)OCn3nnc4ccccc4c3=O)cc12	Cruzain noTriton 25µM
O=c1oc2c(CN3CCOCC3)c(O)ccc2c2c1CCCC2	Cruzain noTriton inconclusive, Cruzain Triton 28.2µM
Fc1ccc(Cn2ccc(-c3cnc(-c4ccccc4)s3)n2)cc1	none
COc1ccc(C)cc1S(=O)(=O)NCC(c1ccc(N(C)C)cc1)N1CCc2ccccc21 (stereo not given)	Cruzain noTriton inconclusive (no result: FBPA Giardia inh)
C(=C\c1ccco1)/c1nc2ccccc2[nH]1	none (no result: Cruzain noTriton, Cruzain Triton)
C/C=C/COC(=O)c1[nH]c2c(c1C)C(=O)CC(c1ccc(N(C)C)cc1)C2 (stereo not given)	Cruzain noTriton 32µM
Cc1cc(Cl)ccc1NC(=O)C1CCN(c2nnc(-n3c(C)ccc3C)s2)CC1	none (no result: FBPA Giardia inh)
Cc1ccc(NC(=O)Cn2c(=O)n(Cc3nc(-c4ccccc4)no3)c(=O)c3cc4c(cc32)OCO4)c(C)c1	none (no result: FBPA Giardia inh)
COc1cccc(-n2c(SCC(=O)Nc3nc4ccccc4s3)nc3ccccc3c2=O)c1	none (no result: Cruzain noTriton, Cruzain Triton)
Cc1oc(-c2ccc(C(=O)Nc3cc(F)ccc3F)cc2)nc1COc1ccccc1	none (no result: FBPA Giardia inh)
COc1cccc(/C=C/c2nc(C#N)c(N3CCN(C)CC3)o2)c1	Cruzain noTriton 3.2µM, Cruzain Triton 25µM (no result: FBPA Giardia inh)
COc1ccc(CC(=O)Nc2sc3c(c2C(=O)Nc2c(C)cccc2C)CCCCC3)cc1	none (no result: FBPA Giardia inh)
O=C(COc1ccccc1)Nc1ccc([N+](=O)[O-])cc1	none
CN=CC1=C(O)c2ccccc2C1=O	none
O=C1C=CC2=C3c4cc(O)c(O)cc4CC3(O)COC2=C1O (stereo not given)	FBPA Giardia inh 11.2µM, Cruzain noTriton inconclusive, Cruzain Triton inconclusive
O=S(=O)(Nc1nc(-c2sccc2Cl)cs1)c1cc(Cl)ccc1Cl	Cruzain noTriton inconclusive, Cruzain Triton 20µM
COc1ccc(NC(=O)Nc2nnc(N3CCCCCC3)s2)c(OC)c1	none (no result: FBPA Giardia inh)
C[C@@H](CSC(=N)N)C(N)=O	none (no result: FBPA Giardia inh)
C#CC(C)(CC)NC(=O)Cn1nnc(-c2ccc(OCc3ccccc3F)cc2)n1 (stereo not given)	none (no result: FBPA Giardia inh)
N#Cc1c(NCCN)nc(NCc2ccccc2)c2c1CCN(Cc1ccccc1)C2	FBPA Giardia inh inconclusive, Cruzain noTriton 7.9µM
